According to ChEMBL document CHEMBL3988442, “University of Dundee, Small-Polar-MMV Screening Library” (2021):
For some of these results: Measured potencies and affinities stand elsewhere.

Columns and labels:
Design in all cases: scale not given: direction of the effect not stated beside the values
[1] = molecular target: Protein translocase subunit SecA (Escherichia coli (strain K12)) (UniProt P10408); experiment: Assay to Identify E. coli SecA ATPase Inhibitors; assay type: functional; conditions: 30 µM
[2] = molecular target: T1, Ubiquitin-activating enzyme e1, putative (Leishmania donovani (strain BPK282A1)) (UniProt E9BSI1); experiment: Leishmania donovani Ubiquitin Activating Enzyme (LdE1); assay type: functional; conditions: 30 µM
T1 sequence (whole entry): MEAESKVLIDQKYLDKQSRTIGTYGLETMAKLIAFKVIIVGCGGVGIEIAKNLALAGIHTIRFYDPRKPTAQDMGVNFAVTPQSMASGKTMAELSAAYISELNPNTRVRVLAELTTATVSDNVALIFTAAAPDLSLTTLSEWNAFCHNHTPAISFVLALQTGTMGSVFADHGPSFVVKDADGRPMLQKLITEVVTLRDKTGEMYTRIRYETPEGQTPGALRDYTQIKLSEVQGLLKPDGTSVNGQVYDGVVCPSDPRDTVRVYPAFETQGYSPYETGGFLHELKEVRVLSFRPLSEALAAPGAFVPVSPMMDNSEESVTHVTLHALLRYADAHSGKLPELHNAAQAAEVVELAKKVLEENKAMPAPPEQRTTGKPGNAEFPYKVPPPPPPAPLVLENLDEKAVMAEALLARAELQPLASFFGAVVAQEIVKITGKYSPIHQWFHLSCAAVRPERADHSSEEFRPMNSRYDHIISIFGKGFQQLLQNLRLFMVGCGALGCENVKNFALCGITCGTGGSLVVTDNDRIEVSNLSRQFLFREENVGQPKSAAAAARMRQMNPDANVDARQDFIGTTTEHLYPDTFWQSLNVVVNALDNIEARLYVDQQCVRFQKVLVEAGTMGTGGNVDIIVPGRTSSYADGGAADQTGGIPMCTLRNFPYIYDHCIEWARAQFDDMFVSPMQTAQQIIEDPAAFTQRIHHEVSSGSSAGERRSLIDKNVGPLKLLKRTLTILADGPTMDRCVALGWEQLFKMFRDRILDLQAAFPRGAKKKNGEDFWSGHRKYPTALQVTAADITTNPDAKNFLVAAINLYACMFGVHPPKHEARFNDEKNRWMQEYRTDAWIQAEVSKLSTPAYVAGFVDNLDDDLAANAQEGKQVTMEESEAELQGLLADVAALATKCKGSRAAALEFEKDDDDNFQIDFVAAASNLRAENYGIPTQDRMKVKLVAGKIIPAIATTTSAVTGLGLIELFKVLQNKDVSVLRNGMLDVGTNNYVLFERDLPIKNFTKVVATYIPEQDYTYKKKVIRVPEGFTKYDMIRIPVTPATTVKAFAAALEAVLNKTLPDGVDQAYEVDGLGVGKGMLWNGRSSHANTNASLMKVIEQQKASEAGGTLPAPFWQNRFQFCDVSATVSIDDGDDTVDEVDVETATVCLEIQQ

[3] = molecular target: AMP-activated protein kinase, AMPK (Homo sapiens) (UniProt P54646+O43741+P54619+Q9UGJ0+Q9Y478+Q13131+Q9UGI9); experiment: AMP-dependent Kinase enzyme assay. An in vitro enzyme assay that detects ADP turnover that is directly proportional to AMPK activity. This uses naive AMPK that is activated during the assay with MK-8722; assay type: functional; conditions: 30 µM
[4] = molecular target: Sialic acid-binding Ig-like lectin 9 (Homo sapiens) (UniProt Q9Y336); experiment: Hs-Siglec9 ALPHAscreen SOP 20170721; conditions: 10 µM
Trypanosoma cruzi = experiment: Trypanosoma cruzi phosphomannomutase and mannose-1-phosphate guanylyltransferase assay; assay type: functional; conditions: 10 µM
[5] = molecular target: T2, Arginase-2, mitochondrial (Homo sapiens) (UniProt P78540); experiment: in vitro enzyme assay to detect the production of urea directly proportional to the activity of Arginase II; assay type: functional; conditions: 33.3 µM; further: in the data most compounds retested in dose-response had high values
T2 sequence (whole entry): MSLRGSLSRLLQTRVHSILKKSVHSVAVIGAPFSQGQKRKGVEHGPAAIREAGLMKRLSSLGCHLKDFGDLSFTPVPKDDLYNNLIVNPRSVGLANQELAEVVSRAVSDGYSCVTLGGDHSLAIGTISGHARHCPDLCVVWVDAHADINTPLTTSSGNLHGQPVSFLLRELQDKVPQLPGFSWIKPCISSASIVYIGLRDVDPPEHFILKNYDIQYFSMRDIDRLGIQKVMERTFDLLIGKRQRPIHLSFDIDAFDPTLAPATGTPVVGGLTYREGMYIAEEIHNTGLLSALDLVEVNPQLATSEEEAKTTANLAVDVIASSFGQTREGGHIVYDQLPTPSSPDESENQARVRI

[6] = molecular target: T3, Proteasome subunit beta (Trypanosoma cruzi) (UniProt O96673); experiment: Trypanosoma cruzi proteasome chymotrypsin-like activity (TcProtChymo) assay.; further: in the data most compounds retested in dose-response had high values; assay type: functional; conditions: 9.37 µM
T3 sequence (whole entry): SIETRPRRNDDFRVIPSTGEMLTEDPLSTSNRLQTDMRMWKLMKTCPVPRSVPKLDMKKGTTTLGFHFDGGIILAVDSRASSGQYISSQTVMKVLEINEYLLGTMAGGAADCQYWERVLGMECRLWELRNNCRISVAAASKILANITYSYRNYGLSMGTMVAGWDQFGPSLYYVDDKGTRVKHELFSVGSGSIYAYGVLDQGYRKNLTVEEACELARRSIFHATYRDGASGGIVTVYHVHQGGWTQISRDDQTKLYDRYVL

Homo sapiens = species: Homo sapiens; experiment: To identify inhibition of the IFN signalling (Jak-Stat) pathway via expression of an eGFP reporter gene under the control of an IFN-stimulated response element (ISRE) containing MxA promoter.; assay type: functional; conditions: 30 µM
[7] = molecular target: T4, Tyrosyl-tRNA synthetase, putative (Trypanosoma cruzi (strain CL Brener)) (UniProt Q4DSP6); experiment: Trypanosoma cruzi tyrosyl tRNA synthetase (TcYRS) _High Tyrosine SOP; assay type: functional; conditions: 30 µM; further: in the data most compounds retested in dose-response had high values
T4 sequence (whole entry): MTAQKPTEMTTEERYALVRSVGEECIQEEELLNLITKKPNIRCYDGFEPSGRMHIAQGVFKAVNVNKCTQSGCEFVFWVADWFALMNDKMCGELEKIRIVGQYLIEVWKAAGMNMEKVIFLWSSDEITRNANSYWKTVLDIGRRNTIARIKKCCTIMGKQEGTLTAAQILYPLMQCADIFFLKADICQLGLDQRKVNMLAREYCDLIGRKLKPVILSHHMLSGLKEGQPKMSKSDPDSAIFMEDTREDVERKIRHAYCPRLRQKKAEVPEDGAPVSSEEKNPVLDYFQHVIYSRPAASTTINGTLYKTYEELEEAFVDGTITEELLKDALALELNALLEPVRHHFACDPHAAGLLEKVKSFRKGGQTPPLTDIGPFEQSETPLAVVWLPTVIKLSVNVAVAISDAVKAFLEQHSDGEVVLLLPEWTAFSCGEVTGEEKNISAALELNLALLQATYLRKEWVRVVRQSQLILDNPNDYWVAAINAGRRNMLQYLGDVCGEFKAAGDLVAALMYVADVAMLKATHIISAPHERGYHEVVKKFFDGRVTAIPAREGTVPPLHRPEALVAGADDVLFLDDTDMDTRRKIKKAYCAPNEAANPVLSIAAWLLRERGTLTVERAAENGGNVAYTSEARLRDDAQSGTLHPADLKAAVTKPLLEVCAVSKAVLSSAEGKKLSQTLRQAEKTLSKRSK

[8] = molecular target: T4, Tyrosyl-tRNA synthetase, putative (Trypanosoma cruzi (strain CL Brener)); experiment: Trypanosoma cruzi tyrosyl tRNA synthetase (TcYRS) SOP; assay type: functional; conditions: 30 µM
[9] = molecular target: Chromo domain-containing protein 1 (Saccharomyces cerevisiae (strain ATCC 204508 / S288c) (Baker's yeast)) (UniProt P32657); experiment: ScCHD-1 Enzyme Inhibition Assay; assay type: functional; conditions: 30 µM; further: in the data most compounds retested in dose-response had high values
Chain of Chromo domain-containing protein 1 (Saccharomyces cerevisiae (strain ATCC 204508 / S288c) (Baker's yeast)) (P32657 whole entry, the tested form may be a part): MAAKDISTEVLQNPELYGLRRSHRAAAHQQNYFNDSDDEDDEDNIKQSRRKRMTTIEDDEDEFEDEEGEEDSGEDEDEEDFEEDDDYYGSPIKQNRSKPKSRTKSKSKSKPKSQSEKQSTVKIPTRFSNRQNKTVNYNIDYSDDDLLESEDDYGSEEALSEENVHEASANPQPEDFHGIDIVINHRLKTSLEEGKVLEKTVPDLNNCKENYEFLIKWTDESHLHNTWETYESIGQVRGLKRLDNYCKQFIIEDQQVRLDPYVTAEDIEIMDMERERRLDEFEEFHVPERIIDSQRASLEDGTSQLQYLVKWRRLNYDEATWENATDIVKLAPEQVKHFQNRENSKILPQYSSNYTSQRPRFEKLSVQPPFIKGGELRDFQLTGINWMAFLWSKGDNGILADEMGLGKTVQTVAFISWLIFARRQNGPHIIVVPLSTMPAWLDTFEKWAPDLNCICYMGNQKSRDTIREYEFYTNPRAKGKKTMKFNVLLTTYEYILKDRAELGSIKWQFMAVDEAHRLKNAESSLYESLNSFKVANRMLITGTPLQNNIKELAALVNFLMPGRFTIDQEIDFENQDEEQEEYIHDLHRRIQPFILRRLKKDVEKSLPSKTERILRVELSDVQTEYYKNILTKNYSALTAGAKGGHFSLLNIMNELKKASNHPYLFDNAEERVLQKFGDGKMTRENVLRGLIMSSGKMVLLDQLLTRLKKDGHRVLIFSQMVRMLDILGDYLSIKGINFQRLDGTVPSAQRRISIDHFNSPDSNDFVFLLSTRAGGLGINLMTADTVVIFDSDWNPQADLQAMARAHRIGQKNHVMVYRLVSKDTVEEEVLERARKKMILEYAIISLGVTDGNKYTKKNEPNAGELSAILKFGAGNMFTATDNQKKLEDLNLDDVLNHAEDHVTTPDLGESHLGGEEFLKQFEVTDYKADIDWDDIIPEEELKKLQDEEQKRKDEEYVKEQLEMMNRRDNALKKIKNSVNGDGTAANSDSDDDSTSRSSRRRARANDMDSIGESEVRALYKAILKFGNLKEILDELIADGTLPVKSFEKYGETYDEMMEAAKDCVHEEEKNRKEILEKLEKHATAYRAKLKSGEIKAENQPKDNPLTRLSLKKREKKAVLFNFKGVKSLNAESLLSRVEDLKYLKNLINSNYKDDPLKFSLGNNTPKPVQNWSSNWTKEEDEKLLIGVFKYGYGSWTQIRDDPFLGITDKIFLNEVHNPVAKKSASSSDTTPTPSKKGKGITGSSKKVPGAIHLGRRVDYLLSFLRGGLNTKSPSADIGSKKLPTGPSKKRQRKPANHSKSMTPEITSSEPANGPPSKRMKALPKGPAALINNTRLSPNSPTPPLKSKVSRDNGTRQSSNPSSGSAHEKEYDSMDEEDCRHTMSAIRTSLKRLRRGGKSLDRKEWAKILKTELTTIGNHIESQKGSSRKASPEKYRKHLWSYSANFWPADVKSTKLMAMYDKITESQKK

Chain of Protein translocase subunit SecA (Escherichia coli (strain K12)) (P10408 whole entry): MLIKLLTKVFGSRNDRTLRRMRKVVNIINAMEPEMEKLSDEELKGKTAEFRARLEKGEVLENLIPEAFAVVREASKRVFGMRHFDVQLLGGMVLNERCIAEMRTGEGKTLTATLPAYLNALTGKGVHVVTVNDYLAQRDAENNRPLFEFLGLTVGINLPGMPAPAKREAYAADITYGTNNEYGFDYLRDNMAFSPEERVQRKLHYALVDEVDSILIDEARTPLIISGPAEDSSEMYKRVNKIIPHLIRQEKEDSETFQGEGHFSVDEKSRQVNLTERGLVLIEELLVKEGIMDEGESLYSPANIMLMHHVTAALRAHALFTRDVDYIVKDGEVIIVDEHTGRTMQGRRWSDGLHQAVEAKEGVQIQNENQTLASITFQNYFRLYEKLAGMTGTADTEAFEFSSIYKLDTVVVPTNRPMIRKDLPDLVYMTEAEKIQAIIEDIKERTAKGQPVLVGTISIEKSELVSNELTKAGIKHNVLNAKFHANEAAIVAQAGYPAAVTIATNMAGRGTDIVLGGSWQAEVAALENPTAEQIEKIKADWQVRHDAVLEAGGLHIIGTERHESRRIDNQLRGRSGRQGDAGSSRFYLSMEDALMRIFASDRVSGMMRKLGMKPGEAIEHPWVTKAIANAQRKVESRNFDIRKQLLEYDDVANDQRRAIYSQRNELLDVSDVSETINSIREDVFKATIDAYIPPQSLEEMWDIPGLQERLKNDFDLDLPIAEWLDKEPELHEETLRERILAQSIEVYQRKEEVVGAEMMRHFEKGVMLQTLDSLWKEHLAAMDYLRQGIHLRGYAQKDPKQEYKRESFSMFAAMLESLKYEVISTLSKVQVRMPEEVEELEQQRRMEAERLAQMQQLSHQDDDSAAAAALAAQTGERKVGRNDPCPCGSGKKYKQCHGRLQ
Chain of Sialic acid-binding Ig-like lectin 9 (Homo sapiens) (Q9Y336 whole entry): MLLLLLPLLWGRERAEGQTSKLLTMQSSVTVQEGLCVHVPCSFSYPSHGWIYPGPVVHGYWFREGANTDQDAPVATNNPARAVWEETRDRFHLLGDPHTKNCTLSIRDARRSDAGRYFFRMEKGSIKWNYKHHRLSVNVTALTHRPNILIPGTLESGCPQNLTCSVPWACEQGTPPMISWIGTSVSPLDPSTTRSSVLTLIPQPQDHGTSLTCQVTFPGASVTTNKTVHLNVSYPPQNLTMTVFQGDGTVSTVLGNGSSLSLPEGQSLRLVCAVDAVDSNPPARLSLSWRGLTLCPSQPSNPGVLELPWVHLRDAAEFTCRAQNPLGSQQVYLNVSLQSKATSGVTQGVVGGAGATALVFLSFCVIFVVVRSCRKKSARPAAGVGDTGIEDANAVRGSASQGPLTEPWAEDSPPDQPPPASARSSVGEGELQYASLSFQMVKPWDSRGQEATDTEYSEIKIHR

| SMILES | Percent Effect [1] [%] | Percent Effect [2] [%] | Percent Effect [3] [%] | Percent Effect [4] [%] | Percent Effect (Trypanosoma cruzi) [%] | Percent Effect [5] [%] | Percent Effect [6] [%] | Percent Effect (Homo sapiens) [%] | Percent Effect [7] [%] | Percent Effect [8] [%] | Percent Effect [9] [%] |
| --- | --- | --- | --- | --- | --- | --- | --- | --- | --- | --- | --- |
| COC(=O)CCc1c(C)nn(-c2nc(C)cc(=O)[nH]2)c1C | 2.99 | 15.6 | 14.8 | -8.75 | -3.06 | 0.645 | 4.87 | 25.4 | 7.41 | 11.5 | -5.54 |
| Cc1cc(C)n(CC2CN(Cc3nc(-c4ccoc4)no3)CCO2)n1 (stereo unspecified) | -0.455 | 16.2 | -10.1 | 0.775 | 6.51 | -2.81 | 5.22 | 7.72 | 3.45 | 18.5 | -11.6 |
| Cc1cccnc1CNc1cc(N2CCCC2CO)ncn1 (stereo unspecified) | -2.07 | 2.6 | -9.88 | 14.4 | 2.25 | -3.56 | 8.11 | 11.7 | 2.91 | 9.76 | -6.83 |
| CN(C)S(=O)(=O)N1CCC(Oc2ccccn2)CC1 | -2.83 | 2.6 | 2.73 | -0.581 | -6.41 | -7.1 | 14.1 | -7.21 | 6.35 | -1.28 | -7.73 |
| COCCn1ccc(NC(=O)Nc2cccnc2)n1 | -2.55 | 0 | 3.19 | 3.76 | 2.82 | -7.1 | 15.6 | 21.2 | 3.19 | 7.79 | -6.3 |
| Cc1cc(C(=O)N2CCCC2Cn2nc(C)cc2C)on1 (stereo unspecified) | -2.76 | 10.8 | -7.13 | 13.4 | 3.87 | -7.62 | 4.14 | 8.42 | 5.42 | 18.5 | -8.04 |
| Cc1ccc(CN2CC[C@H]3OCC[C@@H](C(=O)NC4CC4)[C@@H]3C2)o1 | -6.72 | 5.41 | -20.2 | -9.85 | -4.01 | 1.59 | 7.75 | 11.3 | -1.08 | -2.56 | -0.126 |
| CC(c1nc(C2CC2)no1)N1CCN(Cc2ccccc2F)CC1 (stereo unspecified) | -2.5 | 3.8 | 3.7 | 3.98 | -0.718 | 2.8 | 1.2 | -11.4 | 2.08 | 7.59 | -0.861 |
| Cn1cccc1CNC(=O)CCCc1nnc2ccccn12 | -4.97 | 6.67 | -2.6 | 1.09 | 3.14 | -8.28 | 12.4 | -1.85 | 3.17 | 2.56 | -6.43 |
| CCN(CC)C(=O)CCNc1cncc(-n2nc(C)cc2C)n1 | -5.54 | 5.41 | 3.1 | -3.77 | -7.92 | 4.71 | 13.1 | 6.24 | 2.15 | 3.7 | -6.4 |
| Cc1ccc(CN(CCCn2ccnc2)Cc2c[nH]cn2)s1 | -8.11 | 9.46 | -4.5 | 6 | 0 | 1.62 | 11.4 | 9.27 | 9.68 | 14.3 | -25.7 |
